# Pf growth 96h – P. falciparum growth inhibition at 96 hour, primary screen for plastid delayed-death inhibitors | hit rate 6.9% among 320,000 | P. falciparum luciferase reporter growth, 96 h | Potency, µM (doses to about 28.7 µM), inactives show at the highest dose activity change, negative = inhibition, hits mostly inhibitors
#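 Compounds incubated with erythrocytes infected by luciferase-expressing P. falciparum (2% hematocrit, 0.05% parasitemia final) for 96 hours, 37 C in 5% CO2. Growth inhibition scored as decreased luciferase luminescence.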
# AMA1-RON2 inh – inhibitors of Plasmodium falciparum AMA1-RON2 interaction. Potency, µM (series often up to 58.2 µM), for the others: at the top dose activity change, negative = inhibition, most hits filed as inhibitors. AlphaScreen AMA1-biotinylated RON2 peptide binding. hit rate 0.2% among 360,000;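 further: 0% = vehicle wells and -100% = peptide control; nearly all actives have a fitted effect of over 45% in size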
#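 AMA1 (3D7) with his tag at 25 nM final met compounds first, then biotinylated RON2 peptide at 25 nM; detection used donor plus acceptor beads, 10 µg/mL apiece, read by AlphaScreen after 30 min at room temperature.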
# Pf growth 48h – inhibits P. falciparum growth in the first generation, 48 h. P. falciparum luciferase growth in erythrocytes, 48 h. Potency, µM (top dose mostly 28.7 µM), inactives show at the top dose activity change, negative = inhibition, actives largely listed as inhibitors. hit rate 5.9% among 310,000. AID 504832
#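 Luminescence readout; reporter = integrated firefly luciferase in P. falciparum. RBC culture at 2% hematocrit, 0.1% parasitemia final, 37 C/5% CO2; decreased signal taken as growth inhibition.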
# AmpC inh no detg – blocks E. coli AmpC beta-lactamase in detergent-free assay | P00811 | hit rate 0.52% among 330,000 | AmpC nitrocefin hydrolysis, absorbance 480 nm, 0.0001% Triton | AID 485341 | Potency, µM (top dose mostly 57.1 µM), inactives show top-dose activity change, negative = inhibition, hits mostly inhibitors;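 further: plate controls were no compound for no effect and no enzyme for full effect; nearly all actives have a fitted effect of over 20% in size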
# Target sequence (P00811 whole entry, looked up): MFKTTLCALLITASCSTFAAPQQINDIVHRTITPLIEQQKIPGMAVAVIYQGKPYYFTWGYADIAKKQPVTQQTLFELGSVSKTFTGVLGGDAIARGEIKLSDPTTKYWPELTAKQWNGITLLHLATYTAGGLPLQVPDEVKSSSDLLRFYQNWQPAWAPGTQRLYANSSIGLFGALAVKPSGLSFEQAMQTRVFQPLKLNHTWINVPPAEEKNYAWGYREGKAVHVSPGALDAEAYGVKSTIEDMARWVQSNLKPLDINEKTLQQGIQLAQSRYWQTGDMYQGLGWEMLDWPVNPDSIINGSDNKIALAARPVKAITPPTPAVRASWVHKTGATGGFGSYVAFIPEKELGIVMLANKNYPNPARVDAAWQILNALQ
#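 AmpC (5.3 nM in the dispensed reagent) in 20 mM phosphate pH 7.0 with 0.01% (detergent screen) or 0.0001% Triton X-100 was preincubated with compounds for 15 min at room temperature. Nitrocefin was then added from an 800 uM solution, and hydrolysis was followed at 480 nm.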
# AmpC inh detg – blocks E. coli AmpC beta-lactamase in detergent assay; Potency, µM (doses to about 114 µM), without a hit: at the highest dose activity change, negative = inhibition, most hits filed as inhibitors; AID 485294; hit rate 0.041% among 370,000; AmpC hydrolysis of nitrocefin, absorbance 480 nm, 0.01% Triton; P00811;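 further: 0% = no-compound wells and -100% = no-enzyme wells; nearly all actives have a fitted effect of over 25% in size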
#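 AmpC (5.3 nM in the dispensed reagent) in 20 mM phosphate pH 7.0 with 0.01% (detergent screen) or 0.0001% Triton X-100 was preincubated with compounds for 15 min at room temperature. Nitrocefin was then added from an 800 uM solution, and hydrolysis was followed at 480 nm.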
# HCV inh – HCV inhibition | hit rate 3.4% among 340,000 | Potency, µM (highest dose often 41.8 µM), without a hit: at the highest dose activity change, negative = inhibition, hits mostly inhibitors | Huh7.5.1 HCVcc-Cre infection, luciferase reporter, 44 h
#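 Cells seeded at 1,000/well and cultured 4 h, then compounds added followed by HCVcc-Cre virus (~0.5 moi). After 44 h further culture, luciferase substrate was added, plates held 15 min at room temperature, and luminescence read for 15 sec.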
# The depositor's hits bear a star; ? = inconclusive; / = no result shown; [ ] = remark or other dose. Only some compounds are listed: those with a hit (about 11% of all), similar ones and a draw of the others. The call rests on the fitted dose curve; in most records, active means well fitted curve in the direction sought with a large enough effect; inconclusive means small, poorly fitted or top-dose-only effect, or another doubt; inactive means no such curve, though single readings can be large; an effect the other way counts as inactive or inconclusive. Unless noted, on the % scale 0 is the no-effect control and ±100 the full control effect; potency means the concentration at half of the fitted maximal effect.
SMILES,Pf growth 96h,AMA1-RON2 inh,Pf growth 48h,AmpC inh no detg,AmpC inh detg,HCV inh
CCOc1ccccc1CNC(=O)c1cc2c(=O)n(Cc3cccnc3)ccc2nc1C,/,/,/,/,24%,/
CCc1ccc(-c2nc3cc(NC(=O)c4cc5ccccc5cc4OC)ccc3o2)cc1,/,/,/,/,-2%,/
Cc1cc(C)n(/N=C/c2ccc(O)cc2)c(=O)c1C#N,0%,-8%,8%,-24%,1%,?
COc1cc2c3nnc(-c4ccc(F)cc4)c-3cn(Cc3cccc(F)c3)c2cc1OC,1µM*,?,0.59µM*,-10%,-5%,?
CCc1cccc(NC(=O)c2cc3c(=O)oc4ccc(C)cc4c3s2)c1,/,/,/,/,-2%,/
C[n+]1c(-c2ccccc2)cc(-c2ccc(Cl)cc2)cc1-c1ccccc1,?,-8%,1.7µM*,-3%,3%,-20%
O=C(NCCNCC(O)COc1ccc(O)cc1)N1CCOCC1 (centres undefined),6.7µM*,9%,-15%,/,/,0.32µM*
CCc1ccc(Nc2nnc(SCC(=O)Nc3sccc3C(N)=O)s2)cc1,?,13%,?,16µM*,5%,?
Cc1ccc(F)cc1NC(=O)N1CCN(c2ccnc3cc(Cl)ccc23)CC1,6.6µM*,-5%,?,10%,-3%,3.5µM*
CCC(Oc1ccccc1)C(=O)Nc1cc(-c2ccccc2F)nn1-c1ccccc1 (centres undefined),/,/,/,/,6%,/
O=C(NC1CC1)c1ccc2c(c1)C1C3CCC(C3)C1C(c1ccccc1)N2 (centres undefined),7.4µM*,-13%,9.3µM*,-12%,?,-5%
COc1ccccc1OCc1ccc(C(=O)NCc2ccco2)o1,14%,0%,?,0.28µM*,0%,?
COc1ccc(C(=O)Nc2ccc(OC)c(OC)c2)cc1,-2%,-3%,76%,-11%,-15%,-10%
O=C(NCc1ccccc1Cl)c1cnc2sc(N3CCOCC3)nn2c1=O,/,/,/,/,-7%,/
CC(C)(C)OC(=O)NCc1ccc(CNC(=O)c2nc[nH]c2C(=O)NCc2ccccc2)cc1,2.9µM*,172%,10µM*,26%,5%,?
COc1ccccc1N1CCN(CC(O)COc2ccc(C)c(C)c2)CC1 (centres undefined),23%,-20%,10%[0.00184 µM],47%,-1%,-18%
CCCNC(=O)c1ccc(N2CCC3(CC2)CC(c2ccccc2)=NO3)c([N+](=O)[O-])c1,?,-7%,-19%,-26%,3%,?
COC(=O)c1cc2ccccc2c([N+](=O)[O-])c1O,/,-2%,/,/,/,9%
COc1cc(Cn2ccnc2)c(OC)cc1Cn1ccnc1,?,-19%,9.3µM*,-11%,?,24%
CCCN1CCN(C(=O)c2cc(COc3ccc4ncccc4c3)on2)CC1,-23%,-1%,-8%,40%,-6%,10µM*
Cc1cc(NC(=O)CSc2nccn2C)no1,16%[5.75 µM],7%,13%,-26%,-10%,-2%
COC(=O)CNC(c1ccccc1)c1cc(Br)ccc1NS(=O)(=O)c1ccc(C)cc1 (centres undefined),42%,30%,12µM*,-46%,2%,?
CN1CCN(c2ccccc2NC(=O)c2ccc(-c3ccc(Cl)c(Cl)c3)o2)CC1,7%,0%,1%,35%,3%,2%
Cc1ccccc1S(=O)(=O)Cc1ccc(C(=O)NCc2ccccc2)o1,?,11%,7%,1%,-8%,12%
CCc1ccccc1NC(=O)c1ccc(-n2c(C)ccc2C)cc1,15µM*,13%,?,-15%,2%,?
SMILES,Pf growth 96h,AMA1-RON2 inh,Pf growth 48h,AmpC inh no detg,AmpC inh detg,HCV inh
COCCn1c(SC(C)C(=O)NCC2CCCO2)nc2sc3c(c2c1=O)CCC3 (centres undefined),8.3µM*,0%,?,?,-17%,1%[8.37 µM]
Fc1ccccc1NC(=S)NN(Cc1ccccc1)c1ccccc1,/,26%,-26%,-58%,-1%,10%
COc1ccccc1CNC(=O)C1CCCN(S(=O)(=O)c2ccc3c(c2)oc(=O)n3C)C1 (centres undefined),/,/,/,/,9%,/
COc1cccc(CN2CCN(Cc3cc4ccccc4o3)CC2CCO)c1 (centres undefined),-24%,0%,-14%,108%,-7%,15%
CCCS(=O)(=O)c1c(S(=O)(=O)CCC)c2cc(C(C)(C)C)ccn2c1C(=O)c1ccc(C)cc1,/,/,/,/,0%,/
O=C(CCCN1C(=O)C(c2ccccc2)Oc2cccnc21)NCCc1ccc(Cl)cc1 (centres undefined),9.3µM*,-9%,?,61%,-5%,?
O=C(CN1CCC(c2nc3ccccc3s2)CC1)N1CCCCC1,10%,7%,35%,340%,0%,?
CCC(CC)NCc1ccc2c(c1)c1ccccc1n2CC,?,-19%,?,45%,-6%,13µM*
Cc1ccc(CN(C(=O)C(F)(F)F)C(C(=O)NC2CCCCC2)c2ccco2)cc1 (centres undefined),5%,-11%,?,-18%,?,?
CCOc1ccc2ncc(S(=O)(=O)c3ccc(C)cc3)c(N3CCC4(CC3)OCCO4)c2c1,7.4µM*,-21%,12µM*,121%,-9%,?
CC1Cc2ccccc2N1C(=O)c1cc2sccc2n1Cc1ccc(F)cc1 (centres undefined),?,-6%,12µM*,-2%,-10%,-26%
COC(=O)c1ccc2c(=O)n(Cc3ccc(C(=O)NC(C)C)cc3)c(=S)[nH]c2c1,45%,39%,?,-21%,1%,7.9µM*
